According to PubChem BioAssay:
Activity calls are given as the source filed them.

Columns and labels:
[1] = tested on: PRMT1 (protein arginine N-methyltransferase 1); test: PRMT1 binders on small-molecule microarrays, primary screen, biochemical, small-molecule microarray, 635 nm fluorescence (AID 1088); conditions: small-molecule microarray binding, higher = more signal;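 further: binding of Prmt1 protein to compounds spotted on small-molecule microarray slides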
[2] = yeast growth modulation, basal conditions, primary screen, YJM789 clinical isolate, OD600, 24 h (AID 1089);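 further: growth of clinical yeast isolate S. cerevisiae YJM 789 seeded 1000 cells per well; test concentration not given here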; conditions: S. cerevisiae YJM789 growth, higher = more signal, called active from +8 up or from −8 down
[3] = fission yeast growth modulation, primary screen, strain 972, OD600, 24 h, no modulator (AID 1090);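 further: basal condition with compound alone and no growth modifier present; test concentration not given here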; conditions: S. pombe 972 growth, higher = more signal, called active from +8 up or from −8 down
[4] = S. cerevisiae growth modulation with rapamycin, primary screen, strain BY4716, OD600, 96 h (AID 1091); conditions: higher = more signal, called active from +8 up or from −8 down; further: test concentration not given here
[5] = target: Torsin-1A-interacting protein 2 (Homo sapiens) (UniProt Q8NFQ8); test: LULL1 binders on small-molecule microarray, primary screen, cell lysate, human LULL1 lysate, 635/667 nm fluorescence (AID 1092); conditions: hLULL1 lysate binding, 635 nm fluorescence, higher = more signal;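 further: probe is lysate of COS7 cells overexpressing human LULL1; score merges per-feature 667 nm fluorescence with signal-to-noise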
[6] = E. coli growth modulation, two-sided OD650, primary screen, E. coli filamentation project, strain DRC41, 24 h (AID 1093); conditions: OD650, 24 h, higher = more signal, called active from +8 up or from −8 down;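 further: MC1000 strain lacking acrAB efflux and sulA so SOS filamentation is blocked; test concentration not given here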
[7] = small-molecule microarray binders of probe aLefty2, primary screen, biochemical, biotinylated probe, 635/667 nm fluorescence (AID 1094); conditions: higher = more signal;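 further: score merges spot fluorescence near 667 nm with spot signal-to-noise ratio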
[8] = tested on: Noggin (protein binding on small-molecule microarray); test: Noggin binders on small-molecule microarray, primary screen, biochemical, 635/667 nm fluorescence (AID 1095); conditions: 635 nm fluorescence, higher = more signal;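 further: score merges 667 nm feature fluorescence with signal to noise over triplicate slides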
[9] = target: Neurogenic locus notch homolog protein 3 (Homo sapiens) (UniProt Q9UM47); test: NOTCH3 binders on small-molecule microarray, primary screen, biochemical, 635/667 nm fluorescence (AID 1096); conditions: NOTCH3 binding, 635 nm fluorescence, higher = more signal
[10] = small-molecule microarray binders of probe aEGFR, primary screen, biochemical, biotinylated probe, 635/667 nm fluorescence (AID 1097); conditions: higher = more signal;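 further: probe is a biotinylated anti-EGFR antibody binding compounds printed on slides; score combines fluorescence near 667 nm and signal to noise of each spot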
[11] = tested on: Plasmodium falciparum Sir2 (PF13_0152, Sir2A); test: pfSir2 binders on small-molecule microarrays, primary screen, biochemical, small-molecule microarray, 635 nm fluorescence (AID 1098); conditions: small-molecule microarray binding, fluorescence 635 nm; higher = more signal;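 further: score merges spot fluorescence intensity with its signal-to-noise ratio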
[12] = small-molecule microarray binders of probe aDKK1, primary screen, biochemical, biotinylated probe, 635/667 nm fluorescence (AID 1099); conditions: higher = more signal;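 further: score merges 667nm spot fluorescence with signal to noise across triplicate slides; reference of the scale not given here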
[13] = small-molecule microarray binders of probe aCHRDL2, primary screen, biochemical, biotinylated probe, 635/667 nm fluorescence (AID 1100); conditions: higher = more signal
[14] = splicing luciferase reporter signal modulators, primary screen, spliceosome inhibition project, cell-based, HEK293, splice +/- reporter (AID 1101); conditions: luminescence, 24 h, higher = more signal, called active from +8 up or from −8 down;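 further: HEK293 cells carrying a splicing-competent luciferase reporter gene; test concentration not given here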
[15] = target: Fibroblast growth factor 10 (Homo sapiens) (UniProt O15520); test: FGF10 binders on small-molecule microarrays, primary screen, biochemical, small-molecule microarray, 635 nm fluorescence (AID 1102); conditions: FGF10 binding, fluorescence 635 nm, higher = more signal
[16] = tested on: glycogen synthase kinase-3 (GSK3A per assay name; protocol says GSK3B); test: GSK3 binders on small-molecule microarrays, primary screen, biochemical, small-molecule microarray, 635 nm fluorescence, GSK3A (AID 1103); conditions: small-molecule microarray binding, fluorescence 635 nm; higher = more signal; further: the record names both GSK3A and GSK3B
[17] = target: Epidermal growth factor receptor (Homo sapiens) (UniProt P00533); test: EGFR binders on small-molecule microarrays, primary screen, biochemical, small-molecule microarray, 635 nm fluorescence (AID 1104); conditions: EGFR binding, higher = more signal;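 further: score merges 667 nm emission intensity with spot signal to noise over triplicate slides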
[18] = target: Follistatin-related protein 3 (Homo sapiens) (UniProt O95633); test: FSTL3 binders on small-molecule microarrays, primary screen, biochemical, small-molecule microarray, 635 nm fluorescence (AID 1105); conditions: FSTL3 binding, higher = more signal;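 further: score merges emission near 667 nm and signal to noise per printed spot across three slides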
[19] = target: Dickkopf-related protein 1 (Homo sapiens) (UniProt O94907); test: DKK1 binders on small-molecule microarrays, primary screen, biochemical, small-molecule microarray, 635 nm fluorescence scan (AID 1106); conditions: DKK1 binding, higher = more signal;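 further: score merges emission near 667 nm with signal to noise over three replicate slides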
[20] = tested on: Inhibin beta A chain (activin A); test: INHBA (activin A) binders on microarrays, primary screen, biochemical, small-molecule microarray, 635 nm fluorescence scan (AID 1107); conditions: small-molecule microarray binding, higher = more signal;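 further: mouse activin A protein probed at 4.33 µg/mL on printed slides; score merges bound-protein fluorescence near 667 nm with spot signal-to-noise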

Chain of Fibroblast growth factor 10 (Homo sapiens) (O15520 whole entry, looked up): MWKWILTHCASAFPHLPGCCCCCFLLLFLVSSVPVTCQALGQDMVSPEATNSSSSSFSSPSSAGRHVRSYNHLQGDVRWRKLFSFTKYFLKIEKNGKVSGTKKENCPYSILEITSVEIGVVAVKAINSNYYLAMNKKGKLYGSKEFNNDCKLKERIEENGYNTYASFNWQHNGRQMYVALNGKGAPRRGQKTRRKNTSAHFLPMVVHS
Chain of Dickkopf-related protein 1 (Homo sapiens) (O94907 whole entry, looked up): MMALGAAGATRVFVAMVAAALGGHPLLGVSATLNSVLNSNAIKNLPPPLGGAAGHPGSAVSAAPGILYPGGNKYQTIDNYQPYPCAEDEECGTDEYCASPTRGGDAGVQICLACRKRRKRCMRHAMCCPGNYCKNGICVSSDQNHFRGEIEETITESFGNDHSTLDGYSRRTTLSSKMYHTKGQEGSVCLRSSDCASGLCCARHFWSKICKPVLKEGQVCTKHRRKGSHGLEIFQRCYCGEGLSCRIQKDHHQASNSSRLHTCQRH
Chain of Follistatin-related protein 3 (Homo sapiens) (O95633 whole entry, looked up): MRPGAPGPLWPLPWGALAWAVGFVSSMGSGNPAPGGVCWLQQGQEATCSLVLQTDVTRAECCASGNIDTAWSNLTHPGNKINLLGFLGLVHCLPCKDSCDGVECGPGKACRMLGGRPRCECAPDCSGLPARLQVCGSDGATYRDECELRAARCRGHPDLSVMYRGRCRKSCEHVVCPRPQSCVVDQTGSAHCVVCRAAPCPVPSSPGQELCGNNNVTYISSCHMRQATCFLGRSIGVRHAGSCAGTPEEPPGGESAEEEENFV
Chain of Neurogenic locus notch homolog protein 3 (Homo sapiens) (Q9UM47 whole entry, looked up): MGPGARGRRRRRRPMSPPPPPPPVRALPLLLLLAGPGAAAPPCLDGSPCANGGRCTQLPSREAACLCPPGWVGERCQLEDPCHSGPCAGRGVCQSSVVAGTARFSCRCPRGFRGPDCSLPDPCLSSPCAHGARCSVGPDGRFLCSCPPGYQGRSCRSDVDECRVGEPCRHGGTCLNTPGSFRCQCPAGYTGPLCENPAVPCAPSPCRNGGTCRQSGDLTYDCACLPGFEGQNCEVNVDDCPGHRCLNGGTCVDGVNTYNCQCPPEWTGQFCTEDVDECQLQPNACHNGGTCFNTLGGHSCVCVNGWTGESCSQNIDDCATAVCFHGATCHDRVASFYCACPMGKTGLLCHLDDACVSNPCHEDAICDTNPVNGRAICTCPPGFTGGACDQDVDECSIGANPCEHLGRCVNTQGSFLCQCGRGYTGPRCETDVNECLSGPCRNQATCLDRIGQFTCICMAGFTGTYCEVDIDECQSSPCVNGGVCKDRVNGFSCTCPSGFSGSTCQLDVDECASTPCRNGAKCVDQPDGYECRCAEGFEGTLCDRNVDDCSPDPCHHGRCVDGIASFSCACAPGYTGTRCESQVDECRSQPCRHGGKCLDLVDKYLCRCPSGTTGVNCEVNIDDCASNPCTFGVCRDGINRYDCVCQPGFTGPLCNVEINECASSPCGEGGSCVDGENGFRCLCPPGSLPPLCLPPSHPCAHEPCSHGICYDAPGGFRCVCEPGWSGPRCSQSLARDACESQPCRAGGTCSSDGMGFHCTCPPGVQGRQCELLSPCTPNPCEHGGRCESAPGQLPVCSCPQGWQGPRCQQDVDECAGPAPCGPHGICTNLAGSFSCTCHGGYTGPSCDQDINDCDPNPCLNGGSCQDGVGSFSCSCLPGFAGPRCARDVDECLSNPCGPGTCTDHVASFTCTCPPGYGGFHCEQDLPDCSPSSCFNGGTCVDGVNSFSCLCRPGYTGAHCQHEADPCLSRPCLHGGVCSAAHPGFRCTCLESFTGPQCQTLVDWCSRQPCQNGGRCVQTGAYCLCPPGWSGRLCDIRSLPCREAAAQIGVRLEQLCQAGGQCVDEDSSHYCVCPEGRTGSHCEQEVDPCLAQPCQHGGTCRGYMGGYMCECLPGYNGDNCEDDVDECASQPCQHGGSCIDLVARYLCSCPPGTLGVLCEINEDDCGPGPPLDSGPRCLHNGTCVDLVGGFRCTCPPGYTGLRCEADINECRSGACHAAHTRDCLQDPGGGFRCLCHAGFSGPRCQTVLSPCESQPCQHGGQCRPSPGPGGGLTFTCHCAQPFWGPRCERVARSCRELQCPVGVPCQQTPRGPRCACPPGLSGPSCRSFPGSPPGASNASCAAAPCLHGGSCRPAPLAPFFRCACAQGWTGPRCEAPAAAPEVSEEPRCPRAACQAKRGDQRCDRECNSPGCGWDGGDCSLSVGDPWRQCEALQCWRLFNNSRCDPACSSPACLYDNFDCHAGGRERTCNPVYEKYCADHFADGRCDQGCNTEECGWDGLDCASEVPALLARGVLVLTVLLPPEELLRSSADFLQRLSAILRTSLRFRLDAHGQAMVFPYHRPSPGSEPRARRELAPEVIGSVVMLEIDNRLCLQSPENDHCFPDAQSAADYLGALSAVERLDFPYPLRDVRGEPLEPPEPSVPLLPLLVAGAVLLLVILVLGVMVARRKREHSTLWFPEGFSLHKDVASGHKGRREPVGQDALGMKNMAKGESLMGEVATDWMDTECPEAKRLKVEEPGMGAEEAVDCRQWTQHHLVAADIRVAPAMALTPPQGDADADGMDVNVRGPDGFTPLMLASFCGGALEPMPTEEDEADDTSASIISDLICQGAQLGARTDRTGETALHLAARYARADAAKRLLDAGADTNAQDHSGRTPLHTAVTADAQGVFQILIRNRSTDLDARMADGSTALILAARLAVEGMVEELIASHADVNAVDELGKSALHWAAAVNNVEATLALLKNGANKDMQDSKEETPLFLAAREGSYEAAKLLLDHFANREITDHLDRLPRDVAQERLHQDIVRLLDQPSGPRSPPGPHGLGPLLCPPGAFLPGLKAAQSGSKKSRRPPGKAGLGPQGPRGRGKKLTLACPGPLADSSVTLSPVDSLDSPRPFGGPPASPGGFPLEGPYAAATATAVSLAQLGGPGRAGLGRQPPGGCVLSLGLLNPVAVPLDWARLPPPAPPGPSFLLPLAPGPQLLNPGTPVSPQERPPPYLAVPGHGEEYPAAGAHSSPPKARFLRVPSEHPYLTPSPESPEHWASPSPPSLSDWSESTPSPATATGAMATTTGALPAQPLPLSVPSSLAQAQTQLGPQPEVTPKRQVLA
Chain of Torsin-1A-interacting protein 2 (Homo sapiens) (Q8NFQ8 whole entry, looked up): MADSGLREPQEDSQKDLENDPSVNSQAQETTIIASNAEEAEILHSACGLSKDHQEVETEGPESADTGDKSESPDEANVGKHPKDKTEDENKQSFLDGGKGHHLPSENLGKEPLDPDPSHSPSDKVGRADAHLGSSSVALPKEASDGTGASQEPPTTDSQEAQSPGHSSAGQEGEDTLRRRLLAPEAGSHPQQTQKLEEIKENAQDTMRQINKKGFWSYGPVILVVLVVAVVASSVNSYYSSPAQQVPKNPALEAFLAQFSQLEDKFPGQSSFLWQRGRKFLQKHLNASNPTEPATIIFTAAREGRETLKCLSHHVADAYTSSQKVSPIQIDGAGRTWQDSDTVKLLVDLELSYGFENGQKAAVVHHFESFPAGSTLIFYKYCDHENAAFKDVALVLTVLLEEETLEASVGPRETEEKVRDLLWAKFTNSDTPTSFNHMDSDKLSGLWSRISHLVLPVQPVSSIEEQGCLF
Chain of Epidermal growth factor receptor (Homo sapiens) (P00533 whole entry, looked up): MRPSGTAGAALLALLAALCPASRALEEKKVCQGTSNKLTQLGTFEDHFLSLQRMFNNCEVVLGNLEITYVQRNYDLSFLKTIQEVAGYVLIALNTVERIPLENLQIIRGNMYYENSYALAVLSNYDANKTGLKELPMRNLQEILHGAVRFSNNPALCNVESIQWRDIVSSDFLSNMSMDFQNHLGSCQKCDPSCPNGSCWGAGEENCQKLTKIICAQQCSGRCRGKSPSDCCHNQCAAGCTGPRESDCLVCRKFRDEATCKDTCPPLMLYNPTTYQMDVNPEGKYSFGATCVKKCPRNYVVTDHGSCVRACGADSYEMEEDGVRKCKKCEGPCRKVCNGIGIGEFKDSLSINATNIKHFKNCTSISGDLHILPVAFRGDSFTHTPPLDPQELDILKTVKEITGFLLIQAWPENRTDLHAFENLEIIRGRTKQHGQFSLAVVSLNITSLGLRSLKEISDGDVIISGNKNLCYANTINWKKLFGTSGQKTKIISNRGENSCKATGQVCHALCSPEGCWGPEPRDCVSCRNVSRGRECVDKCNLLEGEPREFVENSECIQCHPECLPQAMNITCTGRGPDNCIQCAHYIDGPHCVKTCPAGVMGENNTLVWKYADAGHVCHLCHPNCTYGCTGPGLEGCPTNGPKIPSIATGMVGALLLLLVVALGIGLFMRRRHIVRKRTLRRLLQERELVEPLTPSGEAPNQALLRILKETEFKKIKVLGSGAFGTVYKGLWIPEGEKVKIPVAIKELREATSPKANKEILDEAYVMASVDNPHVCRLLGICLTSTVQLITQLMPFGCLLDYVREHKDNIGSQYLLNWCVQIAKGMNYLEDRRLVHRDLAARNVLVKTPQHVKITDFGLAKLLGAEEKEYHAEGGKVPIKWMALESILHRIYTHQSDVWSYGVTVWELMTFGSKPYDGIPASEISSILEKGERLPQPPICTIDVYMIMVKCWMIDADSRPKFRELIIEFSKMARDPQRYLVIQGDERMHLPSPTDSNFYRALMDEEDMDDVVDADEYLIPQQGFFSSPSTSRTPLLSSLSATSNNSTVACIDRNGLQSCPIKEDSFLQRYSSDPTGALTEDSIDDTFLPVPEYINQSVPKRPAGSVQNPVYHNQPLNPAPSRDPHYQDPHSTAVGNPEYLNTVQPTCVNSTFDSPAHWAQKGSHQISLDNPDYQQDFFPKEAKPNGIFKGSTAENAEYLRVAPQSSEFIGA

Structure (SMILES) | composite z-score [1] | z-score [2] | z-score [3] | z-score [4] | composite z-score [5] | z-score [6] | composite z-score [7] | composite z-score [8] | composite z-score [9] | composite z-score [10] | composite z-score [11] | composite z-score [12] | composite z-score [13] | z-score [14] | composite z-score [15] | composite z-score [16] | composite z-score [17] | composite z-score [18] | composite z-score [19] | composite z-score [20]
COCC(=C=CC[C@H](O)c1cccc(OCCO)c1)C[C@H](O)COCc1ccccc1 | 0.949 | -0.244 (inactive) | -1.43 (inactive) | -0.271 (inactive) | 2.22 | -0.142 (inactive) | 0.084 | 0.546 | 0.237 | 0.0167 | 1.66 | 0.39 | -0.121 | 0.13 (inactive) | 1.17 | 0.677 | -0.751 | 0.0438 | -0.529 | 1.03
COCCOC(=O)N1C(=O)[C@@]2(c3cc(C#CC4=CCCCC4)ccc31)[C@H](C(=O)N1CCCCCCC1)[C@H]1C(=O)O[C@H](c3ccccc3)[C@H](c3ccccc3)N1[C@@H]2c1ccc(OCCO)cc1 | 1.22 | 0.175 (inactive) | -0.534 (inactive) | 1.62 (inactive) | 0.973 | -0.909 (inactive) | 0.726 | 1.52 | 1.06 | 0.265 | 1.23 | 0.977 | 0.734 | -0.611 (inactive) | 1.03 | 1.17 | 0.825 | 1.23 | 0.835 | 1.43
CC(CO)N1C(=O)[C@@H]2[C@H]3C(=O)OCC=C[C@H]3OC23C=CCN(c2ccc(Cl)cc2)C(=O)[C@@H]13 (stereo not given in full) | -0.421 | -0.686 (inactive) | -0.244 (inactive) | -0.404 (inactive) | -0.391 | 0.612 (inactive) | 0 | -2.26 | -1.05 | -0.297 | 1.93 | -0.125 | 0.837 | -0.00913 (inactive) | -1.59 | -0.501 | -2.15 | -2.43 | -1.92 | -3.56
CCOC(=O)C1=CCN(S(=O)(=O)c2ccc(C)cc2)C1c1ccccc1 (stereo not given) | 1.03 | -1.76 (inactive) | -0.849 (inactive) | 0.318 (inactive) | 2.93 | -0.4 (inactive) | 0.38 | 0.216 | 0.821 | 0.227 | 0.494 | 0.129 | 0.221 | -0.377 (inactive) | 1.19 | 0.509 | 0.204 | 0.493 | 0.22 | 0.867
CCCCC(=C=CC[C@H](O)c1ccc(OCCO)cc1)C[C@H](O)c1cc(Cl)cc(Cl)c1O | 1.18 | 0.294 (inactive) | -3.5 (inactive) | -0.15 (inactive) | 1.54 | 0.0374 (inactive) | -0.192 | 0.563 | 0.62 | -0.183 | 1.06 | -0.0865 | 0.218 | -0.321 (inactive) | 1.35 | 0.11 | -0.0609 | 0.17 | 0.193 | 0.813
CC(C)CNC(=O)[C@@H]1c2ccccc2C(=O)N(C2CCCCC2)[C@H]1c1ccc(CO)cc1 | 0.933 | -0.417 (inactive) | -0.641 (inactive) | -0.812 (inactive) | 3.03 | 3.31 (inactive) | -0.137 | -0.369 | -0.358 | -0.218 | 1.65 | 0.477 | 0.962 | -1.25 (inactive) | -0.0953 | 0.185 | -0.602 | -0.333 | -0.308 | 0.0986
COC(=O)[C@@]1(Cc2ccc(F)cc2)[C@H]2c3cc(C(=O)N(C)C)n(Cc4ccc(O)c(OC)c4)c3C[C@H]2CN1C(=O)c1ccccc1 | 0.423 | 0.0973 (inactive) | -1.2 (inactive) | 0.485 (inactive) | 2.2 | 1.02 (inactive) | 0.0043 | 0.718 | 1.13 | 0.0977 | 0.472 | 0.0331 | 0.128 | -4.34 (inactive) | 0.448 | 0.538 | 0.269 | 0.0792 | 0.134 | 0.937
NC(=O)[C@@H]1[C@H]2C(=O)O[C@H](c3ccccc3)[C@H](c3ccccc3)N2[C@H](c2ccc(OCCO)cc2)[C@@]12C(=O)Nc1ccc(C#CCCO)cc12 | 1.45 | 1.58 (inactive) | 0.883 (inactive) | 2.3 (inactive) | 1.85 | 0.459 (inactive) | 0.0847 | -0.159 | -0.0629 | -0.0622 | 0.344 | 0.585 | 0.823 | 1.02 (inactive) | 0.372 | -0.168 | -0.385 | -0.12 | 0.0322 | 0.297
CCOC(=O)C[C@H]1[C@H](OC(=O)c2ccc(C(=O)c3ccccc3)cc2)[C@@H](NC(=O)CC(C)C)c2cc(OCCCO)ccc2N1C(=O)Cc1ccc(OC)cc1 | 0.451 | 0.247 (inactive) | 0.22 (inactive) | 0.265 (inactive) | 0.663 | -0.113 (inactive) | 0.0351 | -0.114 | 0.477 | -0.0585 | 0.0092 | 0.393 | 0.671 | -0.441 (inactive) | 0.197 | 0.231 | -0.204 | 0.261 | 0.276 | 0.829
CC(C)CCC[C@@H](C)[C@H]1CC[C@@]2(C)C3=C(CC[C@]12C)[C@@]1(C)CC[C@H](OC(=O)c2ccccc2)C(C)(C)C1CC3 (stereo not given in full) | -0.0528 | -1.9 (inactive) | -0.547 (inactive) | -0.568 (inactive) | -0.11 | 1.59 (inactive) | -0.193 | 0.559 | 0.316 | -0.0828 | 0.238 | -0.279 | -0.501 | -1.54 (inactive) | 0.155 | 0.21 | 0.375 | 0.429 | 0.61 | -0.0754
